For assay [1], the target named is MAP/microtubule affinity-regulating kinase 3 (Homo sapiens) (UniProt P27448). The following applies: at 1 µM.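 Also: reported values are averaged percent inhibition of MARK3.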
Assay [2] has as its target T1, MAP/microtubule affinity-regulating kinase 4 (Homo sapiens) (UniProt Q96L34).
T1 sequence (whole entry): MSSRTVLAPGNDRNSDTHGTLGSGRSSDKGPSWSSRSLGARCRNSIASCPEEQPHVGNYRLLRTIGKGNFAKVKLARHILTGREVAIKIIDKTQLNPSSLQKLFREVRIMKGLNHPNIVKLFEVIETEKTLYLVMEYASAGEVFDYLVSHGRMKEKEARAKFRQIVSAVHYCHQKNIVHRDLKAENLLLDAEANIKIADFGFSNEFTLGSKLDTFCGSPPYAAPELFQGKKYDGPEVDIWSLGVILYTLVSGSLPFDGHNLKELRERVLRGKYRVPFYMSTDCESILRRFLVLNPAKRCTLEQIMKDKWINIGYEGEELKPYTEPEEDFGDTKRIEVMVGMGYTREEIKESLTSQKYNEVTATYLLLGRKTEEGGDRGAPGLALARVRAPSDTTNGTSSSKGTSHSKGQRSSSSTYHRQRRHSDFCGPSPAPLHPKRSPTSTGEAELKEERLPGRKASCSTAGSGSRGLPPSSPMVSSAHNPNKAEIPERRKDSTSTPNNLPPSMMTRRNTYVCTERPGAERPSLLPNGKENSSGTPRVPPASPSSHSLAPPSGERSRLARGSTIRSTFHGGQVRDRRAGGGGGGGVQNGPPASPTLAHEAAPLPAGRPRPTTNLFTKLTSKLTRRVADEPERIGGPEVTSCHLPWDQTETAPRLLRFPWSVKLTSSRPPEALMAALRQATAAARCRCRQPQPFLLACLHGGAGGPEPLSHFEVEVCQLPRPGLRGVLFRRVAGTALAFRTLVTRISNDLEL
The following applies: at 0.1 µM.

The target of assay [3] is T1, MAP/microtubule affinity-regulating kinase 4 (Homo sapiens). The conditions noted are these: at 1 µM.
Assay [4] deals with Maternal embryonic leucine zipper kinase (Homo sapiens) (UniProt Q14680). The following applies: at 0.1 µM.
Sequence of Maternal embryonic leucine zipper kinase (Homo sapiens) (Q14680 whole entry, looked up): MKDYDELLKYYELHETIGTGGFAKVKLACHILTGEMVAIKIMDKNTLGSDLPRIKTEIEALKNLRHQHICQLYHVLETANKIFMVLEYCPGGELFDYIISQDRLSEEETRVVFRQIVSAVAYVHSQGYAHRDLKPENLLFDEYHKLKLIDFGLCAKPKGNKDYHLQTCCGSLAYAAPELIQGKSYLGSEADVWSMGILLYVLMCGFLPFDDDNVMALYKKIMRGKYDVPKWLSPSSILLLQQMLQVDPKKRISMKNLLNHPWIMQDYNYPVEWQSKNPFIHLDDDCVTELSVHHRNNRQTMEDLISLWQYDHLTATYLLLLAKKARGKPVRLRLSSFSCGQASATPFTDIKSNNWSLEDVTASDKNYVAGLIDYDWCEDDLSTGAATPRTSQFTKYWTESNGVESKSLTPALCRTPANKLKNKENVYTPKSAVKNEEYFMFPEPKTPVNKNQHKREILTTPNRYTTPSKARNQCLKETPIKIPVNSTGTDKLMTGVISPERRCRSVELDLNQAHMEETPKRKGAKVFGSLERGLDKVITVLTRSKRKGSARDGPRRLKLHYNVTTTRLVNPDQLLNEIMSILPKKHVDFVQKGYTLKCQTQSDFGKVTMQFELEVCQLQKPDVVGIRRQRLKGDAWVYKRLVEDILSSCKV
Assay [5] has the same target. The following applies: at 1 µM.
Assay [6] concerns the target MAP kinase-interacting serine/threonine-protein kinase 1 (Homo sapiens) (UniProt Q9BUB5). The following applies: at 0.1 µM.
Assay [7] has the same target. The following applies: at 1 µM.
The target of assay [8] is MAP kinase-interacting serine/threonine-protein kinase 2 (Homo sapiens) (UniProt Q9HBH9). The conditions noted are these: at 0.1 µM.
Sequence of MAP kinase-interacting serine/threonine-protein kinase 2 (Homo sapiens) (Q9HBH9 whole entry, looked up): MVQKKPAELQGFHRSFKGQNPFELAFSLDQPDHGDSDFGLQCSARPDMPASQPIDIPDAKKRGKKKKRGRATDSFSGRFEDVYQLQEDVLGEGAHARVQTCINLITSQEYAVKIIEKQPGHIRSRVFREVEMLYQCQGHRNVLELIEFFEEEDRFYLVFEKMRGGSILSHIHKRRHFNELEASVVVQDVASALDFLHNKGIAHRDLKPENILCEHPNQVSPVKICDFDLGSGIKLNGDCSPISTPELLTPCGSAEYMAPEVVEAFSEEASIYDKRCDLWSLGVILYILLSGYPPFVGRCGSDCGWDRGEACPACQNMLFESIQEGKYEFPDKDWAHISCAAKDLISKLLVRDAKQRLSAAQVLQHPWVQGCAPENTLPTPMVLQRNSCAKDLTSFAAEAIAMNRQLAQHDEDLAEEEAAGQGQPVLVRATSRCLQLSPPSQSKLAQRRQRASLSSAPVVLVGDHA
The target is the same in assay [9]. The following applies: at 1 µM.
Assay [10] deals with Serine/threonine-protein kinase MARK2 (Homo sapiens) (UniProt Q7KZI7). The following applies: at 0.1 µM.
Sequence of Serine/threonine-protein kinase MARK2 (Homo sapiens) (Q7KZI7 whole entry): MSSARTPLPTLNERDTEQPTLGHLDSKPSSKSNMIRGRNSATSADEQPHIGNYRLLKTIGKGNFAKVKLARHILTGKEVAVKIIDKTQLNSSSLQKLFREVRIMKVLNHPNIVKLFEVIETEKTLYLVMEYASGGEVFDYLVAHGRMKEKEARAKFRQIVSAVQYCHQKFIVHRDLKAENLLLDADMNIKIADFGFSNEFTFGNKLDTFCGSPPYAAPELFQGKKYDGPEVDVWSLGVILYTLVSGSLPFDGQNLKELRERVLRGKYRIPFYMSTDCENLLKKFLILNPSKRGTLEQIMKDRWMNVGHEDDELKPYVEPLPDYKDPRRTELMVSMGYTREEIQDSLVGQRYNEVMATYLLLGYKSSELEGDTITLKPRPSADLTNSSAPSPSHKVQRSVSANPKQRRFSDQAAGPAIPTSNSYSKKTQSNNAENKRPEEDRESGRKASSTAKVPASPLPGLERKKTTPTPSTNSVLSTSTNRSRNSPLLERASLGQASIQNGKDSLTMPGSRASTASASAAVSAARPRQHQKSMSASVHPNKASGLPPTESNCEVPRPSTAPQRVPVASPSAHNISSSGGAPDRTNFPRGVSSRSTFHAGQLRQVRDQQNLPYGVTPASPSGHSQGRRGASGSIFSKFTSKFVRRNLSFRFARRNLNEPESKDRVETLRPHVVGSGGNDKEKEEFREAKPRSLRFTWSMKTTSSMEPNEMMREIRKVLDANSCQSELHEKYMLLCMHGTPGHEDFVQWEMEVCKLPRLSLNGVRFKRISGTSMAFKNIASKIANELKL
For assay [11] the target is unchanged. The conditions noted are these: at 1 µM.
The target of assay [12] is PAS domain-containing serine/threonine-protein kinase (Homo sapiens) (UniProt Q96RG2). The following applies: at 0.1 µM.
Sequence of PAS domain-containing serine/threonine-protein kinase (Homo sapiens) (Q96RG2 whole entry, the tested form may be a part): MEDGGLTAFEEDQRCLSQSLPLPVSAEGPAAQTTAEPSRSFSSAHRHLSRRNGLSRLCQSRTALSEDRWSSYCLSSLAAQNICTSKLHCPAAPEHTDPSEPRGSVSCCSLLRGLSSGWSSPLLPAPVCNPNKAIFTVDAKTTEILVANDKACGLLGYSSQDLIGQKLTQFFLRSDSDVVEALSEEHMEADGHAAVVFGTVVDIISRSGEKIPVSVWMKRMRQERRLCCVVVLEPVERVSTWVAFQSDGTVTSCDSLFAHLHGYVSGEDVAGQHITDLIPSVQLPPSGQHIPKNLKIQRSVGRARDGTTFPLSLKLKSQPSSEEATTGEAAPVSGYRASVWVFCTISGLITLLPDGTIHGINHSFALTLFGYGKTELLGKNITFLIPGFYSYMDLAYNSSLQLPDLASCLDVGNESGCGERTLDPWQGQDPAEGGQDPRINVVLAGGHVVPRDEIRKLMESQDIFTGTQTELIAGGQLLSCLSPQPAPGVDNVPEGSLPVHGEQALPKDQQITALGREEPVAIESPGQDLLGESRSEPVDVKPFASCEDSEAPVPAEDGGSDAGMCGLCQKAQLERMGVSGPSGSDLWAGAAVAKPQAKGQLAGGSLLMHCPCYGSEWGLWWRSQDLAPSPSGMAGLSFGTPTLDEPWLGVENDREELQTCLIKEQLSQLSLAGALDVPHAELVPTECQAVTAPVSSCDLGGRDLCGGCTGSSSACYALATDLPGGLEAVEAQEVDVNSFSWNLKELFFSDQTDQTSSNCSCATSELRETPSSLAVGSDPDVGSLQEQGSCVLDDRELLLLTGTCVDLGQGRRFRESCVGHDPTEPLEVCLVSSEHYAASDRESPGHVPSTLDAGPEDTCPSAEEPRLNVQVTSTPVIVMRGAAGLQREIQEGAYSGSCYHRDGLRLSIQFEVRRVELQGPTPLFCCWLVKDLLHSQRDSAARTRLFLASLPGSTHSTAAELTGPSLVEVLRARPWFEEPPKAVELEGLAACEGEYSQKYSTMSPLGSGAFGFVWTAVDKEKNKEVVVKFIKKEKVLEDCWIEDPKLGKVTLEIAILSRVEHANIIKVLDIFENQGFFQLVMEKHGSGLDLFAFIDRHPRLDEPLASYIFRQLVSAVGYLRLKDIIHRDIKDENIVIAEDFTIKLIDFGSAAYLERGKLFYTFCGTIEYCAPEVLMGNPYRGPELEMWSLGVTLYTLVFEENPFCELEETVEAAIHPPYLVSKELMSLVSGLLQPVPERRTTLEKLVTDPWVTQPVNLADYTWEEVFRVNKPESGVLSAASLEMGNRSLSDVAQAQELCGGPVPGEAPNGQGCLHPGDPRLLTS
The target is the same in assay [13]. The following applies: at 1 µM.
For assay [14], the target named is Phosphorylase b kinase gamma catalytic chain, skeletal muscle/heart isoform (Homo sapiens) (UniProt Q16816). The conditions noted are these: at 0.1 µM.
Sequence of Phosphorylase b kinase gamma catalytic chain, skeletal muscle/heart isoform (Homo sapiens) (Q16816 whole entry, looked up, canonical isoform): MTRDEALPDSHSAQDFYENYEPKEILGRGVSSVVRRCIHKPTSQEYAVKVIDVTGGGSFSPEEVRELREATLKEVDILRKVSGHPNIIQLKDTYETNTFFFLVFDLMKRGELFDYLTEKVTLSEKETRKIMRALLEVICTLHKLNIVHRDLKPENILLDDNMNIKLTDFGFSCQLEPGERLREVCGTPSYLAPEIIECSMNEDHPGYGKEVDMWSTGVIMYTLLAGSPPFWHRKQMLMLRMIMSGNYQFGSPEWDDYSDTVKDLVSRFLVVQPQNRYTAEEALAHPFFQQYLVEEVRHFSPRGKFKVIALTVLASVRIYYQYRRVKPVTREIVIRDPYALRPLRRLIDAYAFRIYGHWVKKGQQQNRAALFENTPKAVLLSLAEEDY
The target is the same in assay [15]. The conditions noted are these: at 1 µM.
In assay [16] the target is T2, Phosphorylase b kinase gamma catalytic chain, liver/testis isoform (Homo sapiens) (UniProt P15735).
T2 sequence (whole entry): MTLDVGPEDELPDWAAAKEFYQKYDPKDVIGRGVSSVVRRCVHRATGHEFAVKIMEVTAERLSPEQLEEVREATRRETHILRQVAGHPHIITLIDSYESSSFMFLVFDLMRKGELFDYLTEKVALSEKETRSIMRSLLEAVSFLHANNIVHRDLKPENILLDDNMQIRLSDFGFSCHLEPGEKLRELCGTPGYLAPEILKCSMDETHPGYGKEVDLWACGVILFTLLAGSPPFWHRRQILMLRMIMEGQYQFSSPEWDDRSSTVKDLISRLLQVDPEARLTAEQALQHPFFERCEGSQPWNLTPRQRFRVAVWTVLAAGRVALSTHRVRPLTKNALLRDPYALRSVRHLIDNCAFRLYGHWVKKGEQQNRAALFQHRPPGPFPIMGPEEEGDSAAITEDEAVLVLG
The following applies: at 0.1 µM.

The target of assay [17] is T2, Phosphorylase b kinase gamma catalytic chain, liver/testis isoform (Homo sapiens). The following applies: at 1 µM.
The target in assay [18] is Serine/threonine-protein kinase pim-1 (Homo sapiens) (UniProt P11309). The following applies: at 0.1 µM.
Sequence of Serine/threonine-protein kinase pim-1 (Homo sapiens) (P11309 whole entry, looked up): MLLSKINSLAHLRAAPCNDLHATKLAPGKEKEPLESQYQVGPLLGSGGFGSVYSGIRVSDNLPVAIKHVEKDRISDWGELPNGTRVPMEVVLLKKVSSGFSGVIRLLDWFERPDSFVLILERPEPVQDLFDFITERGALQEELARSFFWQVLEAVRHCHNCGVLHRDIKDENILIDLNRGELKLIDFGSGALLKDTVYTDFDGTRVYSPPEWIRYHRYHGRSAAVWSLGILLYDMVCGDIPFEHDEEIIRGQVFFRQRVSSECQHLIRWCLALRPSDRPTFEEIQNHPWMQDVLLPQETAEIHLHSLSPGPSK
For assay [19] the target is unchanged. The following applies: at 1 µM.
The target in assay [20] is Serine/threonine-protein kinase pim-2 (Homo sapiens) (UniProt Q9P1W9). The conditions noted are these: at 0.1 µM.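 Also: reported value is the mean percent inhibition of PIM2, measured in the GSK PKIS kinase inhibitor set screen.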
Sequence of Serine/threonine-protein kinase pim-2 (Homo sapiens) (Q9P1W9 whole entry, looked up): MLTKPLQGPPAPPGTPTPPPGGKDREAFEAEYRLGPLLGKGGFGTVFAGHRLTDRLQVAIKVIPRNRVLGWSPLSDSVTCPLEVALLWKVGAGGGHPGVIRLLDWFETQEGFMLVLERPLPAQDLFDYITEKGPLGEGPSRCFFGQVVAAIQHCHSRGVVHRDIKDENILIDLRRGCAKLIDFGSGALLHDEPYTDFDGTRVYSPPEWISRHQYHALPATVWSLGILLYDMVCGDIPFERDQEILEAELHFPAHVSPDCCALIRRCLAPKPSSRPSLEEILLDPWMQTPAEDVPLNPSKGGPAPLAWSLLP

For eight molecules, inhibition results are on record in ChEMBL document CHEMBL1961873, “Compounds: GSK PKIS; Assays: Nanosyn kinase panel” (2012).

Usually inhibition stands for the relative decrease from the control value, in per cent.

“And” between values parts separate entries of the source, which are not always exact repeats. Equal entries are not always repeated.

Sequence of MAP kinase-interacting serine/threonine-protein kinase 1 (Homo sapiens) (Q9BUB5 whole entry, looked up): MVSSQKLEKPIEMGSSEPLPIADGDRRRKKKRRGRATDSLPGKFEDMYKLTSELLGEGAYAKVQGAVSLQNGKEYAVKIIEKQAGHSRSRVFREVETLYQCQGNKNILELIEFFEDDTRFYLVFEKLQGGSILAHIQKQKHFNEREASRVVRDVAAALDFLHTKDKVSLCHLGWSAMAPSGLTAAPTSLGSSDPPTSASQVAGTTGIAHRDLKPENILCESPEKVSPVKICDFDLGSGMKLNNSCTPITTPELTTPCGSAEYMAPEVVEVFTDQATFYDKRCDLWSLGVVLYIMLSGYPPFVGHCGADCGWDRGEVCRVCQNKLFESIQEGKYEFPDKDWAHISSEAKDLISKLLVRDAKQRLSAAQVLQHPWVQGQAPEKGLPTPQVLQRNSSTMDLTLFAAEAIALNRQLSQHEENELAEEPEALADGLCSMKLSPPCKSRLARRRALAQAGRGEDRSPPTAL

Regarding `COc1c(C(N)=O)cc(-c2ccc(Cl)cc2)cc1-c1ccc(S(N)(=O)=O)cc1`, the inhibition in [1] came to 2.07%; in [2] it was 0.45%; in assay [3] it was 1.37%; in [4], 6.28%; in assay [5], 14.6%; in assay [6], 3.66%. The inhibition in assay [7] is 11.2%; in assay [8] it was 2.02%; in assay [9], 5.44%; in [10], 1.8%; in [11], 1.57%; in assay [12], -2.39%. Further, the inhibition in assay [13] was -1.49%; in assay [14] it was 0.45%; in assay [15], 3.12%; in [16] it was 3.72%; in assay [17], 5.17%; in assay [18], 1.83%. Besides, the inhibition in assay [19] is 2.23%; in [20] it was -0.64%.
Regarding `O=C(O[C@H]1CN[C@H](C#Cc2cc3ncnc(Nc4ccc5c(ccn5Cc5cc(F)ccc5F)c4)c3s2)C1)N1CCOCC1`, the inhibition in [1] came out at 1.49%; in [2] it was 2.82%; in [3] it was 0.75%; in assay [4], 5.51%; in [5], 5.23%; in [6] it was 2.17%. For the same molecule, the inhibition was 5.94% in [7]; 1.3% in assay [8]; 1.83% in assay [9]; 0.88% in assay [10]; -0.27% in assay [11]; 0.1% in [12]. Also, the inhibition in [13] is -1.39%; in [14] it was 3.09%; in assay [15] it was 4.72%; in assay [16], 4.96%; in assay [17], 2.49%; in assay [18], 0.84%. Also, the inhibition in [19] was 0.83%; in assay [20], 0.44%.
For `Nc1nccc(-c2c(-c3ccc(F)cc3)ncn2C2CCNCC2)n1`, the inhibition is 0.65% and -2.22% in assay [1]; -0.05% and 0.87% in assay [2]; 0.67% and 0.98% in assay [3]; -3.33% and -1.76% in [4]; 4.7% and 0.94% in assay [5]; -0.09% and 1.2% in assay [6]. The inhibition in [7] was 12.4% and 3.16%; in assay [8] it was 0.4% and 0.49%; in assay [9] it was 4.75% and 1.44%; in assay [10] it was 0.15% and 0.08%; in assay [11], 1.75% and 0.35%; in assay [12], -0.64% and -0.39%. Moreover, the inhibition in assay [13] was -0.63% and -0.93%; in assay [14], -0.27% and 1.11%; in assay [15] it was 2.04% and 1.58%; in [16], -6.47% and 0.35%; in assay [17] it was -6.27% and -1.71%; in assay [18], 0.29% and -0.7%. The inhibition in [19] is 7.06% and -0.6%; in assay [20], -0.19% and 0.2%.
Turning to `Cc1cc(O)cc(C)c1/C=C/c1cncc(C(N)=O)c1`, the inhibition in [1] was 3.59%; in assay [2], 0.98%; in assay [3], 1.6%; in assay [4] it was 3.07%; in assay [5], 3.76%; in assay [6] it was 9.34%. Further, the inhibition in [7] stood at 44.9%; in assay [8] it was 4.98%; in assay [9], 37.8%; in [10], 0.97%; in [11] it was 1.96%; in assay [12], 0.45%. In addition, the inhibition in assay [13] was -0.18%; in assay [14], 3.36%; in assay [15], 2.58%; in [16], 2.43%; in assay [17], 0.42%; in assay [18], 0.11%. For the same molecule, the inhibition is 0.65% in [19] and 0.8% in [20].
Take `COc1ccc(Nc2ncc(-c3ccccc3)o2)cc1OC`: the inhibition in assay [1] was found to be 26.7%; in assay [2], 2.3%; in [3], 19.4%; in assay [4], 0.74%; in [5], 8.76%; in assay [6], 2.58%. Moreover, the inhibition was found to be 28.8% in assay [7]; 4.65% in assay [8]; 26.1% in assay [9]; 1.48% in assay [10]; 16.8% in assay [11]; 0.54% in [12]. The inhibition stood at 0.81% in assay [13]; 5.28% in assay [14]; 28.9% in assay [15]; 0.22% in assay [16]; 2.01% in assay [17]; 1.41% in assay [18]. The figures for the inhibition in assay [19] and in assay [20] were 2.22% and 1.11%, respectively.
With `COc1cc(N2CCN(C(C)C)CC2)ccc1Nc1nc(Nc2cccc3ncccc23)c2cc[nH]c2n1`, the inhibition in assay [1] was 3.2%; in [2], 0.47%; in [3] it was 1.44%; in assay [4] it was -0.58%; in assay [5], 3.21%; in assay [6], 0.05%. Besides, the inhibition is 2.31% in [7]; -0.09% in assay [8]; 1.91% in [9]; -0.66% in assay [10]; 1.39% in [11]; -0.26% in [12]. The inhibition in [13] was -0.72%; in assay [14], 2.93%; in assay [15], 28.6%; in assay [16], -1.68%; in [17], 0.96%; in [18], 0.12%. The inhibition was 0.51% in assay [19] and -0.9% in assay [20].
For the molecule `N#Cc1ccc2c(-c3ccnc(NC4CC4)n3)c(-c3ccc(F)cc3)nn2c1`, the inhibition in [1] was 0.43%; in assay [2] it was 0.81%; in assay [3], 0.11%; in [4], -0.07%; in assay [5], -2.83%; in assay [6], 1.98%. For the same molecule, the inhibition is 0.7% in assay [7]; -0.74% in assay [8]; 1.03% in [9]; -0.15% in assay [10]; 0.62% in assay [11]; 1.11% in assay [12]. For the same molecule, the inhibition in [13] is 0.62%; in [14] it was 0.42%; in [15], 2.62%; in assay [16], 1.29%; in assay [17], 0.44%; in assay [18] it was -0.01%. The values for the inhibition in assay [19] and in assay [20] were -1.52% and -0.15%, respectively.
For the molecule `COc1ccc2ncn(-c3cc(O[C@H](C)c4ccccc4C(F)(F)F)c(C(N)=O)s3)c2c1`, the inhibition was 1.97% in [1]; -0.65% in [2]; 5.41% in assay [3]; -0.14% in assay [4]; 2.51% in assay [5]; -0.15% in assay [6]. For the same molecule, the inhibition in assay [7] is 3.25%; in assay [8] it was 0.74%; in assay [9] it was 4.03%; in [10], 0.4%; in [11], 4.83%; in [12], -0.55%. Moreover, the inhibition was 0.78% in [13]; 1.28% in [14]; 3.44% in [15]; -1.44% in [16]; 0.1% in assay [17]; 1.71% in [18]. Also, the inhibition in assay [19] was 7.56%; in [20], -0.14%.
